Assay results as given in the supplement of paper PMC6555819.

Columns and labels:
Assay in all cases: PBM binding z-score (relative to random genomic background probes); higher = stronger binding; sequences stand for … in GC…GCGATTGACAGCGTAGAATGAAGG
[1] = system: RARb homodimer (NR concentration 270 nM)
Procedure, shortened: (§1)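 Binding z-scores take random background probes as their reference. They come from custom Agilent 4×180K protein-binding microarrays incubated 1 h with ligand-free nuclear receptor dimers, with antibodies against each partner (one per run) detecting binding. Scanned fluorescence was regression-normalized.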

[2] = system: RARg:RXRa (NR concentration 270 nM, RXRa partner concentration 90 nM)
Procedure, shortened: as §1

[3] = system: RARg homodimer (NR concentration 270 nM)
Procedure, shortened: as §1

[4] = system: RXRa DBDmut IVT, anti-RXR (DBD mutation: RXRa K156A/R161A, NR concentration 90 nM)
Procedure, shortened: as §1

[5] = system: RXRa homodimer (NR concentration 180 nM)
Procedure, shortened: as §1

[6] = system: THRa:RXRa (NR concentration 90 nM, RXRa partner concentration 90 nM)
Procedure, shortened: as §1

[7] = system: THRa homodimer (NR concentration 90 nM)
Procedure, shortened: as §1

[8] = system: VDR homodimer (NR concentration 270 nM)
Procedure, shortened: as §1

Sequence | PBM binding z-score [1] | PBM binding z-score [2] | PBM binding z-score [3] | PBM binding z-score [4] | PBM binding z-score [5] | PBM binding z-score [6] | PBM binding z-score [7] | PBM binding z-score [8]
ACAGACAGGTGAGTGAAGGTAACTAAGCTGGACG | 0.0814 | 0.264 | 0.483 | -0.523 | 0.122 | 1.38 | -0.413 | -0.429
CCTGCTAGCTCATGGTCAGCTAATCTACAGTATG | -0.424 | -0.342 | -0.0465 | -0.0856 | -0.437 | -0.44 | -0.771 | -0.81
GCTATTAGTTCAAAGGGCAACCGAATGATTCTCG | 2.95 | 3.39 | 2.76 | 3.02 | 4.05 | 1.74 | -0.325 | 1.87
TCTGGCAGGCCAGAGGGTCACTCAAGAGGTACGG | 2.63 | 2.81 | 1.94 | -0.443 | 2.6 | 1.62 | -0.676 | 0.353
TCTGCTAGGACAACGATGGTCAGCTAATCTGCTA | -0.669 | -0.181 | 0.34 | 0.112 | -0.495 | 0.316 | -0.704 | -0.943
CCGACTGGGGCAAGGTGACCATAACGCACAGCCA | 1.11 | 0.469 | 0.934 | -0.745 | 0.419 | 0.718 | 0.18 | -0.459
CAAATTAGGTCACGAAAGGTCAAAGTCGAATGAC | 6.08 | 8.12 | 8.73 | 2.57 | 8.6 | 5.25 | 3.01 | 3.61
TAGCCTAGGTCATGCGGGCCAGTAGAGTGTCGGC | 3.12 | 3.98 | 4.71 | 0.541 | 3.5 | 2.96 | 0.801 | 0.486
TCTCGGAGGACACGAAAGGTCAGAGCCCGACATC | 4.82 | 4.91 | 5.5 | 0.988 | 3.95 | 3.67 | 1.25 | 1.26
CCTGCTAGGTCAATGGTCAGCAAAAGCAGCTCGC | 2.84 | 3.57 | 4.83 | 1.78 | 2.47 | 2.16 | 0.37 | 0.312
ACAGACAGGTGCTGAAGGTAACTCAGGCTATCAT | -0.511 | -0.0198 | 0.00684 | -0.376 | -0.0891 | 0.3 | -0.356 | -0.984
TAGCCTAGTTCATTGGGCCAGTATAGTACGCATC | 0.671 | 0.573 | 1.01 | 2.8 | 0.243 | 0.192 | -0.374 | 2.72
GCTAGTTGGTCAGTAAAAGTTCACACACCGGTCG | 3.69 | 3.04 | 2.42 | 1.07 | 1.82 | 1.46 | 0.436 | 2.91
CCTATTAGCTGACCATAAGGGCAACCGAAGCTCG | 1.61 | 0.474 | 0.729 | 0.637 | 0.376 | 1.38 | 1.18 | 0.435
CGAACTAGGTCATTGACAGGACAGAGAATAGTAA | 2.47 | 4.41 | 4.12 | 2.25 | 2.5 | 2.8 | 0.787 | 1.26
CCGACTGGGGCAAGGGTACCATAACGCACAGCCA | 0.569 | 0.349 | 0.692 | -1.52 | 0.269 | -0.0335 | -0.368 | -0.448
ATCGAAAGGTAGAAGGTGAGTATACCCACCCGAA | 0.237 | 0.633 | 0.664 | -0.929 | 0.752 | 0.231 | -0.265 | -0.279
ATCGAAAGGTCGTGAGGCGAGTATACAGAAAGGC | 2.55 | 4.39 | 3.91 | 1.28 | 5.34 | 2.49 | -0.00887 | 0.582
CCTCGGAGGACAACAGGAGGTCAGTGCTGCCAGA | 3.56 | 3.16 | 3.22 | 0.309 | 1.28 | 2.64 | 0.965 | 1.21

Sequence | PBM binding z-score [1] | PBM binding z-score [2] | PBM binding z-score [3] | PBM binding z-score [4] | PBM binding z-score [5] | PBM binding z-score [6] | PBM binding z-score [7] | PBM binding z-score [8]
TCGTGTAGGTTAGGGGCATTCAGAATGGCGTCGA | 1.37 | 0.648 | 0.819 | 1.09 | 0.961 | 1.3 | 0.787 | 0.922
TCAGACAGGTGAAGGTCACTCAGGTACGCAGTCG | 4.11 | 3.63 | 4.11 | 1.7 | 3.51 | 3.79 | 1.43 | 2.39
CGTCCAAGGACAAAGGTCAGTGAAGAGATGACGG | 4.61 | 5.3 | 4.95 | 1.31 | 4.03 | 4 | 1.15 | 0.88
TCTTGTAGATCAGCAGGTTAAGTAAGCTGGCCAA | 0.124 | -0.106 | -0.396 | 0.597 | 0.384 | 0.37 | -0.0624 | -0.499
CGAACTAGGTCATCCAGGACAGTGGATACATTGA | 3.05 | 4.08 | 4.8 | 2.01 | 2.9 | 3.74 | 1.96 | 2.06
TCATATAGGTAAAGGTGAAAGTGGAACGATATGA | 1.44 | 1.71 | 1.52 | 0.597 | 2.41 | 1.36 | -0.306 | -0.115
TCGAGTAGGTTAGGGGAATTCAGAATGGCGTCGA | 0.239 | -0.23 | -0.153 | 0.0691 | -0.0464 | 0.0502 | -0.191 | -0.0168
CGTCCAAGCTCAGAGAGGTCAGTGAATGCCGAGT | 3.56 | 2.72 | 2.99 | 0.551 | 2.36 | 2.19 | 0.794 | 2.2
TCGAGTAGGTTAAGGGCATTCAGAATGGCGTCGA | 1.47 | 1.08 | 1.23 | 0.693 | 1.18 | 2.16 | 0.794 | 1.14
AATCAAAGTTCATCTAGGTAACGTAAGATATGCT | 3.95 | 5.18 | 5.7 | 4.69 | 4.44 | 3.23 | 0.0393 | 4.45
GAACCAAGGTGAATAGGTCGTTGATGAGTAGGCG | 1.78 | 2.53 | 1.25 | -0.268 | 2 | 1.77 | 0.124 | -0.00141
CCTAGCAGGCCGGGGTCACTCAAGCATTTCGCTT | 3.68 | 4.98 | 3.6 | 1.99 | 6.81 | 3.89 | 2.05 | 3.75
CGTCCAAGGTCAGAGAGGTTAGTGAATGCCGAGT | 3.85 | 4.7 | 5.08 | 2.6 | 3.73 | 3.45 | 1.87 | 2.96
CAGCCTAGGTCAGTGCCAGTATAGGAGGAACGTT | 2.5 | 2.55 | 3.53 | 0.655 | 0.856 | 1.44 | 0.501 | -0.0639
CAAACTAGGTCACGAAAGGTTAAAGTCGAATGAC | 4.85 | 6.19 | 6.18 | 1.95 | 5.5 | 4.67 | 1.78 | 1.8
CCAGACAGGTCAAAGGTAACTCAGTCTGGTACGC | 3.43 | 5.62 | 4.75 | 2.47 | 6.86 | 3.06 | 0.0861 | 0.986
TCTGGTAGGTCAGTTGGTCAGCTAACGAGCTGCC | 2.92 | 3.09 | 3.99 | 0.902 | 1.37 | 0.644 | 0.0551 | 0.292
TAGCCTAGGTCATGGGACAGTATACCACGCGAAC | 3.25 | 4.44 | 4.59 | 0.981 | 3.62 | 3.35 | 1.62 | 0.784
CTACCAAGGTGAACAAGGTCGTTGAATACTATTC | 2.13 | 1.97 | 1.95 | 1.24 | 1.98 | 3.25 | 1.83 | 2.1

Sequence | PBM binding z-score [1] | PBM binding z-score [2] | PBM binding z-score [3] | PBM binding z-score [4] | PBM binding z-score [5] | PBM binding z-score [6] | PBM binding z-score [7] | PBM binding z-score [8]
CGTACTGGGCCAAAAAGGTCATTGATGCCGATAA | 4.63 | 4.76 | 4.11 | 1.07 | 4.86 | 3.15 | 0.617 | 2.61
CCTACTGTGCCACGAAAGGTCATTGATTCAGTGA | 4.67 | 4.41 | 3.73 | 1.43 | 4.76 | 3.46 | 1.67 | 2.34
TCTCGGAGGACCCGAAAGGTCAGAGCTCGACATC | 4.21 | 3.92 | 4.15 | 0.325 | 4.04 | 2.75 | 0.369 | 0.435
ATATATAGGTTAAGGGTCATTCAGGTTGGTTCGC | 4.27 | 4.98 | 4.04 | 2.17 | 6.8 | 3.86 | 2.03 | 4.9
AATACAGGGTCATCGTAGCCCAGAGTACGCACAG | 3.25 | 5.57 | 4.42 | 3.46 | 6.57 | 3.69 | 1.34 | 3.87
TCTCGGAGGACACGACGGTCAGAGCTTTCCAGAG | 1.53 | 0.617 | 1.65 | 0.193 | 0.0986 | 1.33 | 0.161 | -0.222
TTTCAAAGTTCAAAGGTAACGTAAGTATCCACAC | 3.87 | 6.29 | 5.88 | 4.68 | 7.2 | 3.58 | 0.252 | 4.68
TCTATTAGTTGATTAGGTCAACCGAAACAGCGGA | 3.09 | 2.8 | 2.68 | 1.55 | 2.1 | 3.1 | 2.74 | 1.2
CTCGAAAGGTCCGTTGAGGTGAGTATACGGATAA | 0.529 | 0.513 | 0.708 | 0.119 | 0.313 | 4.14 | 0.988 | 0.885
GCTAGTTGCTCAGTAAAAGGTCACACACCGGTCG | 5.11 | 4.7 | 4.02 | 0.441 | 5.17 | 3.61 | 1.73 | 1.14
CCTTACGGGTCAAGGATATAGCACGGGTGGTACG | 3.04 | 4.53 | 4.5 | 0.465 | 4.68 | 2.38 | 0.293 | 0.886
TCATATAGGTACACAGGTGAAAGTCCGTAAGTTA | 1.25 | 0.77 | 0.513 | 2.06 | 1.27 | 0.937 | 0.627 | 1.07
TCATATAGGAAAACAGGTGAAAGTCCGTAAGTTA | 0.455 | 0.219 | 0.0668 | 1.81 | 1.17 | 0.338 | 0.187 | 0.639
ATCTCTAGGTAACCAAGTTCAGTGCATGCCGAAC | 1.69 | 0.735 | 0.952 | 1.12 | 0.814 | 1.62 | 0.968 | 3.1
TCATATAGGTAAAGGTGACAGTCGAACGATATGA | 1.42 | 1.61 | 1.5 | 0.827 | 2.06 | 1.38 | -0.0654 | -0.0372
CAAACTAAGTCAAGAGGTCAAAGTCCGCTTCCCG | 4.49 | 5.8 | 4.46 | 2.11 | 6.2 | 3.92 | 1.7 | 4.04
GCCAGCAGGCCATTTGGGTCACTCAATGACGGGC | 1.78 | 1.14 | 1.3 | -0.31 | 0.736 | 1.8 | 0.516 | 0.49
AATACAGGGTCACTATGCCAGAGTAGGTACGAAT | 2.83 | 4.76 | 4.14 | 2.94 | 5.15 | 3.31 | 1.27 | 2.48
TCTATTAGTTGAAGAGCAACCGACGAGTCCGTTT | -0.385 | -0.11 | -0.0161 | 1.36 | 0.301 | -0.14 | -0.463 | 1.23
